From PubChem BioAssay (NCI)
The panel holds about 83,000 compounds, 20% with a hit somewhere; the sample as a whole holds those more often.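 Single-concentration screen, 48 h exposure, 96-well plates. Endpoint: percent growth. Below 10 = active.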 Active and inactive are the calls of the source.

test system: EKVX NSCLC; test: NCI-60 one-dose screen, 48 h (100 = growth as untreated, 0 = no growth, -100 = all killed); details: 10 µM unless noted
Protocol: Growth inhibition of the EKVX human Non-Small Cell Lung tumor cell line is measured as a screen for anti-cancer activity. Cells are grown in 96 well plates and exposed to the test compound for 48 hours. Compounds are tested at a single concentration, which is 10^-5 M for most compounds. The reported endpoint is percent growth (GI% or GIPRCNT), where numbers from 0 - 100% represent growth inhibition, and numbers from -100% - 0 represent cell death. For example, a value of 40 represents 60% growth inhibition. A value of 0 means no net growth occurred over the course of the experiment. A value of -40 indicates 40% of cells at the beginning of the experiment died by the end of the experiment. A value of -100 means all cells are dead at the end of the experiment.
NCI-60 Human Tumor Cell Lines Screen was performed using the standard one-dose NCI protocol, which is described in more detail at https://dtp.cancer.gov/discovery_development/nci-60/default.htm.
Compounds with GIPRCNT values below 10 were considered active. Activity score was based on GIPRCNT using the following formula: […]
Score is 0 for GIPRCNT values of 100 or above, 50 for GIPRCNT values of 0, and 100 for GIPRCNT values of -100.

Structure (SMILES) | growth
CO[C@H]1CC(=O)n2c3ccccc3c3c4c(c5c6ccccc6n1c5c32)C(=O)NC4=O | 71.8% (inactive)
C=CCN1C(=O)c2cccc3c(N4CCOCC4)ccc(c23)C1=O | -7.17% (active)
COc1cccc(CNc2c3ccccc3nc3ccccc23)c1 | 51.8% (inactive)
Cc1ccnc(Nc2ccc([N+](=O)[O-])c(NCCN3CCOCC3)n2)c1 | 96.4% (inactive)
c1nc2ccc(-c3cc4ccc5[nH]ncc5c4c4c3CCCC4)cc2[nH]1 | 93% (inactive)
COC(=O)CCC/C=C\C[C@H]1C=CC(=O)/C1=C/C[C@@H](O)C/C=C\CC(F)(F)F | 47.1% (inactive)
Cc1ccc(S(=O)(=O)OCCCOS(=O)(=O)c2ccc(C)cc2)cc1 | 99.7% (inactive)
CC1C(/C=N/NC(N)=S)C(C#N)(C#N)C1(C#N)C#N (stereo not given) | 104% (inactive)
O=c1nc(-c2ccccc2)c2cc(-c3ccc(C(F)(F)F)nc3)ccc2[nH]1 | 97.8% (inactive)
O=C(CCCCCCN1CC(=O)N2[C@H](c3ccc(Cl)cc3)c3[nH]c4ccccc4c3C[C@@H]2C1=O)NO | 65.7% (inactive)
O=C(O)c1cn(C2CC2)c2cc(N3CCN(C(=O)Nc4nc(-c5ccc(Br)cc5)cs4)CC3)c(F)cc2c1=O | 24.5% (inactive)
CCSc1oc(C)nc1[P+](c1ccccc1)(c1ccccc1)c1ccccc1 | 25.9% (inactive)
O=C(CC(=O)Nc1cccc(C(=O)O)c1)Nc1cccc(C(=O)O)c1 | 101% (inactive)
C[C@H](CCCC(=O)NCC#CCN1CCN(C)CC1)[C@H]1CC[C@H]2[C@@H]3CC[C@@H]4CC(=O)CC[C@]4(C)[C@H]3CC[C@]12C | 93.5% (inactive)
COC1=C(C)C(=O)N2[C@@H]1[C@H](c1ccccc1)OC21C=CC(=O)C=C1 | 70.3% (inactive)
CN(C)S(=O)(=O)Oc1ccc(-c2sc3cc(OS(=O)(=O)N(C)C)ccc3c2C(=O)c2ccc(OCCN3CCCCC3)cc2)cc1 | 68.9% (inactive)
CCCCNC(=O)Oc1ccc(/C(=C(/C)Cc2ccc(OC)cc2)c2ccc(OCCN3CCCCCC3)cc2)cc1 | 77.5% (inactive)
COc1ccc(Oc2nc(Nc3ccc(N4CCOCC4)cc3)ncc2NC(=O)Nc2cc(OC)cc(OC)c2)cc1 | 73.1% (inactive)
Nc1ncnc2c1N=C(c1ccc3c(c1)OCO3)CC(c1cccc(Nc3ccnc4cc(C(F)(F)F)ccc34)c1)N2 (stereo not given) | 89.5% (inactive)
COC(=O)/C=C1/SC(=Nc2ccc([N+](=O)[O-])cc2)N(CCc2c[nH]c3ccc(O)cc23)C1=O | 64.7% (inactive)

Structure (SMILES) | growth
N#C/C(=C\c1ccc([N+](=O)[O-])cc1)n1nnc2cc(F)c(F)cc21 | 82.1% (inactive)
CSC1=Nc2c(c(C)c(-c3ccccc3)n2CCCC(=O)O)C2=NC(=O)C[C@H](C)N12 | 92.8% (inactive)
CC1=C(C(=O)Nc2nc(-c3ccc(Cl)cc3)cs2)[C@H](c2ccc(O)cc2)NC(=O)N1 | 94.1% (inactive)
CN1CCN(CCOc2ccc(-c3cnc4c(-c5ccc(F)cc5)cnn4c3)cc2)CC1 | 76.3% (inactive)
COCCn1cc(-c2csc(-c3c[nH]c4ccc(Br)cc34)n2)c2cccnc21 | 36.9% (inactive)
Fc1cc(Nc2ccc3c(OCCCN4CCOCC4)cccc3n2)ccc1Cl | 39.9% (inactive)
CC1=CCC(OC(=O)C(C)(C)CC(O)(C(C)O)C(O)C2(C)C=CC(Cc3ccc(C(C)C)cc3)(C(C)C)CC2)(C(C)C)CC1 (stereo not given) | 98.3% (inactive)
N#Cc1c(-c2ccccc2)nc(SCc2nnc(-c3ccc(Cl)cc3)o2)[nH]c1=O | 95.5% (inactive)
CCOC(=O)c1c(C)nc2ccccc2c1/C=C/c1cccs1 | 67.6% (inactive)
COc1ccc(CCN2C(=O)/C(=C/c3ccc(C4Oc5ccccc5C5CC(c6ccccc6)=NN54)cc3)SC2=S)cc1 (stereo not given) | 97.4% (inactive)
CC1=C(CCC(C)NCc2ccc(OCCCN3CCCCC3)cc2)C(C)(C)CCC1 (stereo not given) | -39.1% (active)
C/C(=N\O)[C@@H]1CC[C@]2(CO)CC[C@]3(C)[C@H](CC[C@@H]4[C@@]5(C)CCCNC(C)(C)[C@@H]5CC[C@]43C)[C@@H]12 | 92.7% (inactive)
O=C(NNC(=O)c1nc2cc(F)ccc2n2cccc12)c1cnccn1 | 29.2% (inactive)
Clc1ccccc1-c1cnn2cc(-c3ccccc3)cnc12 | 83.3% (inactive)
CN1CCN(Cc2ccc(NC(=O)c3cncc(C#Cc4cnc(N)c5ccc(F)cc45)c3)cc2C(F)(F)F)CC1 | 42% (inactive)
COc1ccc(/C=C2\COc3ccc(O)cc3C2=O)cc1 | 105% (inactive)
O=C1Nc2ccccc2/C1=C/c1cccn1C(=O)c1ccc(Cl)s1 | 22.6% (inactive)
CCCCC#Cc1c(I)n(C)c(=O)[nH]c1=O | 52.9% (inactive)
CC(=O)/C(=C/c1ccc([N+](=O)[O-])cc1)C(=O)c1ccccc1 | 101% (inactive)
Nc1nc(N)c2c(n1)NC(c1ccc(Cl)cc1)C1CCc3ccccc3C1=N2 (stereo not given) | 35.8% (inactive)
